A3A deaminase – blocks human APOBEC3A ssDNA deamination; recombinant A3A, FAM/TAMRA ssDNA deamination fluorescence; 0.41% of 330,000 active; inhibition, % at 20 µM; AID 493011;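 active means at least 40% inhibition at 20 µM here, with at most 30% in a related deaminase screen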
PHOSPHO1 block – PHOSPHO1 (human) inhibition; recombinant PHOSPHO1, absorbance phosphatase assay; AID 1565; inhibition, % at 13.3 µM; 1.1% of 290,000 active; in the data active means inhibition above about 60%
Target sequence (Q8TCT1 whole entry, looked up): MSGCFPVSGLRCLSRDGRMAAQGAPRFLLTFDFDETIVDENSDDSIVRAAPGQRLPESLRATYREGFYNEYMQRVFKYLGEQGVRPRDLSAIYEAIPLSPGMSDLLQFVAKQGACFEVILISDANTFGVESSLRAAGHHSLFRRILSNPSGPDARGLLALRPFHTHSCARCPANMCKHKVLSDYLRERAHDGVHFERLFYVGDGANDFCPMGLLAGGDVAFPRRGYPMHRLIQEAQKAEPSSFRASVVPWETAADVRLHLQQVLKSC
APOBEC3G inh – inhibitors of human APOBEC3G DNA deaminase; AID 493012; 0.28% of 330,000 active; recombinant A3G, ssDNA deamination FAM/TAMRA fluorescence; inhibition, % at 20 µM;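 active means inhibition of at least 40% at 20 µM, with no more than 30% in the related APOBEC3A deaminase screen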
PABP polyA inh – PABP-poly(A) binding inhibition; P11940; PABP-poly(A) RNA binding, fluorescence polarization; calls only at 35 µM; 1% of 290,000 active; AID 2014;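 further: calls also rest on retests at 20 µM and on dose response follow-up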
MLLE-PAM2 inh – blocks PAM2 peptide binding to the PABP1 MLLE domain | GST-MLLE / FITC-PAM2 fluorescence polarization | inhibition, % at 20 µM | 0.36% of 360,000 active; in the data active means inhibition above about 35%, passing the limit was not always enough
eIF4H FP inh – inhibitors of RNA binding by human eIF4H | Q15056 | eIF4H fluorescence polarization binding assay | inhibition, % at 35 µM | 0.94% of 290,000 active | AID 2012;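 further: calls also rest on retests at 20 µM and on dose response follow-up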
Each line names hits and unclear results; the compound was inactive in the other large screens. Most compounds without a hit are left out; they make up all but 2.6% or so of the library. Unless noted, how the calls were made is not given here.

CCN(CC)c1ccc(NC(=O)c2ccccc2F)cc1S(=O)(=O)Nc1ccccc1OC	PHOSPHO1 block 64.3
CCCC(=O)Nc1cccc2c1CCCC2	none
Cc1ccn(Cc2n[nH]c(=S)n2Cc2ccccc2)n1	PHOSPHO1 block 77.9
CSc1ccc(CN(C)C(=O)c2cccc(S(=O)(=O)NCc3ccccc3)c2)cc1	PABP polyA inh active
COc1nc2ccccc2cc1-c1noc(-c2cccnc2)n1	none (no result: A3A deaminase, APOBEC3G inh, MLLE-PAM2 inh)
CC(=O)c1cccc(OCc2cc(C(=O)N3CCSCC3)no2)c1	none
O=[N+]([O-])c1ccc(-c2ccc(/C=N/c3c(-c4ccco4)nc4ccccn34)o2)cc1	PABP polyA inh active, eIF4H FP inh inconclusive
O=C(c1ccccc1)N1CCN(Cc2ccccc2)CC1	none
COc1ccc(C(=O)Cn2cc[n+](C)c2)cc1	none
O=C(Nc1cccc2ncccc12)c1ccc(F)cc1	none
C/C(=N\Nc1ncnc2sc(C)c(C)c12)c1ccccn1	PABP polyA inh active, eIF4H FP inh inconclusive
Cc1ccsc1/C=C/C1=Cc2c(sc(NC(=O)CSc3n[nH]c(N)n3)c2C#N)C(C)(C)C1	PHOSPHO1 block 80, PABP polyA inh inconclusive, eIF4H FP inh inconclusive
Cc1cc(C(=O)O)cc(S(=O)(=O)NNC(=O)c2cccs2)c1C	none
COC(=O)C1=C(C)N(Cc2ccccc2)C(=NCC2CC2)N[C@H]1c1ccccc1	none (no result: PHOSPHO1 block, PABP polyA inh, eIF4H FP inh)
COC(=O)CCCC1=CC2=CC(=O)C(C)(OC(=O)c3cccs3)C(=O)C2=CN1C1CCCCC1 (stereo unspecified)	none
CCOC(=O)C1CCC(CN(Cc2ccccc2C)S(=O)(=O)c2ccc([N+](=O)[O-])cc2)CC1 (stereo unspecified)	none
Cc1ccc(/C=C/C(=O)Nc2nn[nH]n2)o1	MLLE-PAM2 inh 36.4
O=C(NCC1CCCO1)c1cccc(S(=O)(=O)Nc2ccc(SC(F)F)cc2)c1 (stereo unspecified)	none (no result: PHOSPHO1 block, PABP polyA inh, eIF4H FP inh)
COc1ccccc1NC(=O)c1ccc(NC(=O)c2nc3nccc(C)n3n2)cc1	none (no result: PHOSPHO1 block, PABP polyA inh, eIF4H FP inh)
CCOCCCNc1nc(C)nc2c1nnn2Cc1c(F)cccc1Cl	PHOSPHO1 block 65
O=Nc1ccc(NOC(=O)c2ccccc2Br)cc1	none
CCOC(=O)c1sc(N)c(C#N)c1CSc1nnc(C2CCCCC2)n1N	PHOSPHO1 block 88
O=C1/C(=C/c2ccccc2)SC(=S)N1N1C(=O)C2CC2C1=O (stereo unspecified)	none
O=C1CC(=O)NC(SCC(=O)Nc2ccccc2[N+](=O)[O-])=N1	PABP polyA inh active, eIF4H FP inh 78
CC(C)[C@H](NC(=O)c1ccccc1F)C(=O)NCCc1ccccc1	none
Cc1cc(NC(=O)CSc2nnc(C(C)N(C)C)n2-c2ccc(F)cc2)no1 (stereo unspecified)	none
Cn1cccc1C(=O)OCC(=O)Nc1sccc1C#N	none (no result: PHOSPHO1 block, PABP polyA inh, eIF4H FP inh)
O=C(OCN1C(=O)c2ccccc2C1=O)c1cccc(S(=O)(=O)N2CCOCC2)c1	none
c1ccc2c(c1)OCC(c1nn3c(Cn4nnc5ccccc54)nnc3s1)O2 (stereo unspecified)	PHOSPHO1 block 62.4
Cc1cc(C(=O)CSc2nnc(-c3ccco3)o2)c(C)n1-c1ccc2c(c1)OCCO2	PHOSPHO1 block 92
O=C(/C=C/c1ccco1)NC(=S)Nc1cccc(C(=O)O)c1	PABP polyA inh active, eIF4H FP inh 86.3
Oc1c(C(c2ccccc2)N2CCc3ccccc3C2)sc2ncnn12 (stereo unspecified)	none
Oc1ccc(/C=N/N=C(c2ccccc2)c2ccccc2)c(O)c1O	PABP polyA inh active, eIF4H FP inh 85 (no result: A3A deaminase, APOBEC3G inh)
CCCc1cc(=O)[nH]c(SCC(=O)Nc2nonc2N)n1	MLLE-PAM2 inh 41
CCOC1=C2CN(S(=O)(=O)c3ccc(C)cc3)[C@@H](c3cccs3)C[C@H]2[C@H]2C(=O)N(c3ccccc3)C(=O)[C@H]2C1	none (no result: A3A deaminase, PHOSPHO1 block, APOBEC3G inh, PABP polyA inh, eIF4H FP inh)
COc1ccc(NC(=O)CCC(=O)c2cccs2)cc1S(=O)(=O)Nc1ccccc1Cl	none
CCOC(=O)c1c(S(=O)(=O)NCC2CCN(Cc3cccc(F)c3)CC2)c(C)n(C)c1C	PHOSPHO1 block 65
COC(=O)c1scc2c(=O)cc(C(F)(F)F)[nH]c12	MLLE-PAM2 inh 56
COc1cc(C2Nc3cccc4cccc(c34)N2)cc(OC)c1O	none
CC(=O)c1cc(C#N)c(SCc2ccncc2)nc1C	PHOSPHO1 block 69.4
S=c1[nH]nc(-c2ccc3ccccc3n2)o1	PHOSPHO1 block 89
O=C(CSc1nnnn1-c1cccc2ccccc12)Nc1ccc(N2CCOCC2)c(Cl)c1	none
COc1ccccc1NC(=O)COc1ccc(Br)cc1CNCCCN1CCOCC1	PHOSPHO1 block 70.5
C[C@H]1CN([C@@H](C)CO)C(=O)CCCn2nncc2CO[C@@H]1CN(C)Cc1ccc(Cl)c(Cl)c1	none (no result: A3A deaminase, PHOSPHO1 block, APOBEC3G inh, PABP polyA inh, eIF4H FP inh)
CC(C)c1nc(SCC(=O)Nc2nc3c(s2)CCCC3)c2ccccc2n1	none
S=c1[nH]nc(-c2cc(-c3ccccc3)n[nH]2)n1/N=C/C=C/c1ccco1	PABP polyA inh active, eIF4H FP inh 102
CC(C)(C)OC(=O)N1CCC(NC(=O)c2[nH]cnc2C(=O)Nc2ccccc2F)CC1	none (no result: A3A deaminase, PHOSPHO1 block, APOBEC3G inh, PABP polyA inh, eIF4H FP inh)
CCCCNC(=O)/C(=C\c1ccc([N+](=O)[O-])o1)NC(=O)c1ccccc1	PABP polyA inh inconclusive, eIF4H FP inh inconclusive
Cc1nnc(NC(=O)CSc2nc(C(C)C)nc3ccccc23)s1	MLLE-PAM2 inh 37.3
O=C1C=C(N2CCOCC2)CO1	none (no result: PHOSPHO1 block, PABP polyA inh, eIF4H FP inh)
O=c1c(/C=N/OCc2ccc(Cl)cc2Cl)c[nH]n1-c1cccc(Cl)n1	eIF4H FP inh 25
COc1ccc(NC(=S)Nc2ccc(F)cc2)cc1	none
C=CCn1c(-c2cccn(Cc3cccc(Cl)c3)c2=O)n[nH]c1=S	PHOSPHO1 block 98
O=C1C2CC=C(Cl)CC2C(=O)N1CCCCCCN1C(=O)C2CC=C(Cl)CC2C1=O (stereo unspecified)	PABP polyA inh active, eIF4H FP inh 99
CCCCN1CCc2[nH]c(=S)[nH]c(=O)c2C1	MLLE-PAM2 inh 48.7
O=c1nc2n(c3sc4c(c13)CCCC4)C(CBr)CS2 (stereo unspecified)	MLLE-PAM2 inh 40
CCCOC(=O)c1c(NC(=O)/C=C/c2cnn(C)c2C)sc(C(=O)OCC)c1C	none
CCOC(=O)CC(=O)CSc1nc(-c2cccnc2)ccc1C#N	PABP polyA inh active, eIF4H FP inh 68.6
CCOC(=O)C1=C(C)N=c2s/c(=C\c3ccc(OCC(=O)O)cc3)c(=O)n2C1c1ccccc1 (stereo unspecified)	none
O=C(CCN1CCCCO1)N1CCCC(Nc2cccc(F)c2)C1 (stereo unspecified)	none
O=C(NC(=S)Nc1ccccc1)c1csnn1	MLLE-PAM2 inh 37
COc1ccc(C(C)(C)C)cc1NC(=O)COc1ccc(-c2nnco2)cc1	none (no result: PHOSPHO1 block, PABP polyA inh, eIF4H FP inh)
COc1cccc(NC(=S)N2CCn3cccc3C2c2cccnc2)c1 (stereo unspecified)	none
COC(=O)C1=C(C)N=c2s/c(=C/c3ccoc3)c(=O)n2C1c1ccccc1 (stereo unspecified)	PABP polyA inh active, eIF4H FP inh 83.0
Cc1nnc(SCC(=O)Nc2nc(-c3ccccc3)cs2)n1N	PHOSPHO1 block 69

Screening data from PubChem.
